In the library only some 1.6% were active in any assay of this set; here they are far more common.
MEX-5 binding: MEX-5 zinc finger RNA-binding disruptors – biochemical, C. elegans, fluorescence polarization, MLPCN library, primary screen. Zinc finger protein mex-5 (Caenorhabditis elegans), Q9XUB2. MEX-5/FITC-TCR2 RNA binding; active compounds read low. activity score (negative = inhibition of binding), % at 10 µM. 300,000 compounds, 0.38% hits. AID 1832, 2009;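 active means inhibition past about -25% in most replicates, and total fluorescence under double the plate's negative control median, limit read from the data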;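 further: 0% = DMSO and -100% = 5 µM competing unlabeled TCR2 RNA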
Target sequence (Q9XUB2 whole entry, looked up): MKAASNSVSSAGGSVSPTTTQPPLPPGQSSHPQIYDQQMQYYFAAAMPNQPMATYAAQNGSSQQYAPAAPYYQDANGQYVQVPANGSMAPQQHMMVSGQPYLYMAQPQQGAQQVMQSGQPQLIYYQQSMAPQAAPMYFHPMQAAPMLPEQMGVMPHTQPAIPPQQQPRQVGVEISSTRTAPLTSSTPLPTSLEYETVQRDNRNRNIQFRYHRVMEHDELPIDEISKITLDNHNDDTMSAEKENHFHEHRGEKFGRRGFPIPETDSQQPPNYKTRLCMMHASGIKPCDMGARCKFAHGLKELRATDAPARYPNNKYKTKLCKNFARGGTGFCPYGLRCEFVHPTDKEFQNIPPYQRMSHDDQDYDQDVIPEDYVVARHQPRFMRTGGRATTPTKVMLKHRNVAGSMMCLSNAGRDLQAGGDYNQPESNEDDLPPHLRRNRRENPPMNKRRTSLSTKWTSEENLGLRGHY
PREPL inh: PREPL enzyme inhibitors, primary screen, biochemical, fluorescence polarization; Prolyl endopeptidase-like (Homo sapiens), Q4J6C6; recombinant PREPL, fluorescence polarization activity-based probe; inhibition, % at 5.96 µM; 320,000 compounds, 0.68% hits; AID 2751, 2010; in the data active means inhibition above about 43%;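 further: 0% = enzyme with DMSO and 100% = wells lacking enzyme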
LYPLA1 inh: LYPLA1 inhibitors, primary screen, counter-screen for PME1 inhibitor project, biochemical, fluorescence polarization, FP-Rh probe ABPP; Acyl-protein thioesterase 1 (Homo sapiens), O75608; recombinant LYPLA1; inhibition, % at 5.9 µM; 320,000 compounds, 0.16% hits; AID 2174, 2009;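 active means inhibition above the mean of all tested compounds plus 3 SD, set per campaign, cut at about 14% in these data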;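 further: inhibitors block serine hydrolase probe labeling of LYPLA1 so polarization falls; 0% = enzyme with DMSO and 100% = wells lacking LYPLA1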
Fam108B inh: mouse Fam108B serine hydrolase inhibitors, primary screen, counter-screen for RBBP9 inhibitor project, biochemical, fluorescence polarization; AID 1947, 2009; recombinant Fam108B, FP-Rh probe fluorescence polarization; 300,000 compounds, 0.33% hits; inhibition, % at 9.51 µM;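 active means inhibition above the screen mean inhibition plus 3 SD, computed separately per campaign, cut at about 18% in these data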;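 further: inhibitors lower polarization as less probe binds the enzyme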
PME-1 primary: PME-1 inhibitors via competitive probe labeling, primary screen, biochemical, fluorescence polarization, FP-Rh probe, HTS | inhibition, % at 5.9 µM | recombinant PME-1 | 320,000 compounds, 0.53% hits;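 active means inhibition above the campaign mean of all compounds plus 3 SD, cut at about 26% in these data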;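 further: competitive labeling of PME-1 active site by serine hydrolase directed probe; 0% = PME-1 with DMSO and 100% = wells lacking PME-1 enzyme; inhibitors block probe labeling so polarization falls and inhibition rises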
LYPLA2 counter: LYPLA2 inhibitors, primary screen, counter-screen for PME1 inhibitor project, biochemical, fluorescence polarization, FP-Rh probe ABPP; recombinant LYPLA2; Acyl-protein thioesterase 2 (Homo sapiens), O95372; inhibition, % at 5.9 µM; 320,000 compounds, 0.38% hits; AID 2177, 2009;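 active means inhibition above the screen-wide mean plus 3 SD, limit set per campaign, cut at about 26% in these data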;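 further: 0% = LYPLA2 with DMSO and 100% = wells lacking LYPLA2 enzyme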
* = called active by the depositor; . = not tested or not shown.

SMILES | MEX-5 binding | PREPL inh | LYPLA1 inh | Fam108B inh | PME-1 primary | LYPLA2 counter
O=[N+]([O-])c1cc(C2Nc3cccc4cccc(c34)N2)ccc1Cl | -1 | 7 | -15 | 1 | 18 | -11
CCCCC(=O)Nc1ccc(C)c(O)c1 | 1 | 14 | -3 | 9 | -3 | -7
O=C1CS/C(=C/C(=O)c2cccc(Cl)c2)N1 | -12 | 12 | -1 | -1 | -3 | -4
N/C(Cc1ccc([N+](=O)[O-])cc1)=N\OC(=O)Cc1ccc(Cl)cc1 | 0 | 15 | 0 | -3 | -3 | 4
COc1ccc(/C=N/N=C/c2ccc(OC)c(OC)c2)cc1OC | 0 | 10 | -1 | -1 | -4 | -2
CCCCN(C(=O)c1ccc([N+](=O)[O-])o1)c1c(N)n(CC(C)C)c(=O)[nH]c1=O | -28* | 8 | -5 | -4 | -6 | -13
C=CCN1C(=O)/C(=C2/Sc3ccccc3N2CC)SC1=S | -30* | -5 | -3 | -4 | -3 | -5
Nc1c(C(=O)Nc2ccccc2)sc2nc(-c3ccco3)ccc12 | -2 | 17 | -11 | 4 | 56* | 2
Cc1ccc(S(=O)(=O)Oc2cccc(/C=N/n3cnnc3)c2)cc1 | 2 | 6 | -1 | -4 | 2 | 3
O=S(=O)(N/N=C\c1ccc2c(c1)OCO2)c1ccccc1 | 2 | . | . | . | . | .
CCCCC1=CC2=C(c3ccco3)C(=O)C(C)(OC(=O)c3ccc(OC)cc3)C(=O)C2=CN1C1CCCC1 (stereo not drawn) | -29* | 28 | 2 | -4 | 4 | -2
Cc1ccc(OCC(=O)N(Cc2ccco2)c2c(N)n(Cc3ccccc3)c(=O)[nH]c2=O)cc1C | . | 1 | 3 | . | 6 | 5
O=C(CCC(=O)OCC(=O)c1ccc([N+](=O)[O-])cc1)NC1CCCCC1 | 2 | 3 | 0 | 8 | 2 | -2
CCC(C)(C)NC(=O)C(c1cccn1C)N(C(=O)Cn1nnc2ccccc21)c1ccc(OC)cc1 (stereo not drawn) | -29* | 2 | 0 | 2 | -7 | -1
Cc1ccc2nc3sc(C(=O)N4CCOCC4)c(N)c3cc2c1 | -44* | -7 | 1 | -3 | 3 | 0
CCOCCCn1c(=NC(=O)c2cccs2)c(C#N)cc2c(=O)n3cccc(C)c3nc21 | -37* | 3 | -1 | 1 | 4 | -3
CC1CCN(S(=O)(=O)c2ccc(NC(=O)CCN3C(=O)c4ccccc4C3=O)cc2)CC1 | -1 | -3 | -8 | -1 | 8 | 2
Fc1ccc(-n2cc(-c3ccccc3)c3c(N4CCOCC4)ncnc32)cc1 | -2 | 17 | 1 | -5 | -6 | 2
COc1ccc(C)cc1NC(=O)NNC(=O)c1cc2ccccc2cc1O | 3 | 22 | -14 | 12 | 26* | -8
C=CCn1c(C)cc(-c2csc(N)n2)c1C | -1 | 49* | -1 | 6 | 4 | -1
Cc1ccc(N=Nc2c(O)n(CN3CCOCC3)c3ccccc23)cc1 | -28* | 3 | -8 | -9 | -3 | -15
COC(=O)N1C(=O)[C@](c2ccccc2)(C(C)C)N1C(=O)OC | 0 | 3 | -1 | -4 | 35* | -4
COc1ccc(C(=O)/C=C2\Sc3ccccc3N2C)cc1 | -4 | 36 | 2 | 3 | 4 | -5
N#C/C(=C\c1ccc(Oc2ccc(C(F)(F)F)cc2[N+](=O)[O-])cc1)c1nc2ccccc2[nH]1 | -3 | 37 | -1 | 7 | 7 | -3
Cc1nc(S/C(=C/c2ccc(-c3cccc(Cl)c3)o2)C(=O)O)n[nH]1 | -35* | 13 | 8 | 16 | 18 | 0
SMILES | MEX-5 binding | PREPL inh | LYPLA1 inh | Fam108B inh | PME-1 primary | LYPLA2 counter
CN(c1ccccc1)c1ccc(/C=N/NC(=O)CC#N)cc1 | -2 | 50* | -1 | 3 | 1 | 4
N#Cc1ccc(/C=N/NC(=S)Nc2ccc(S(=O)(=O)N3CCOCC3)cc2)cc1 | 0 | 10 | 0 | -1 | -1 | 4
COc1cc(O)c(C(CC(=O)N2CCCC(C)C2)c2ccc(N(C)C)cc2)c(OC)c1 (stereo not drawn) | -1 | 20 | -3 | -2 | 5 | 5
CC(C)(C)n1nnnc1C(c1cccs1)N(Cc1cccnc1)Cc1ccco1 (stereo not drawn) | 1 | 6 | -3 | -1 | 30* | 1
O=C(NC(=S)NC12CC3CC(CC(C3)C1)C2)c1ccc(F)cc1 | . | -2 | . | . | . | .
Cc1c(C(=O)OC/C(O)=C(\C#N)c2nc3ccccc3[nH]2)oc2ccccc12 | 0 | 2 | -9 | -3 | 32* | -13
CN(C)c1ccc(C(CNS(=O)(=O)c2ccc(F)cc2)c2c[nH]c3ccccc23)cc1 (stereo not drawn) | 2 | 10 | -4 | 0 | -5 | 6
COc1ccc(/C=C/C(=O)Nc2ccc(S(=O)(=O)Nc3cc(C)nc(C)n3)cc2)cc1OC | -1 | 3 | -2 | -5 | -9 | -3
N#C/C(=C\c1ccc(-c2ccccc2[N+](=O)[O-])o1)C(=O)Nc1nc(-c2cccs2)cs1 | 0 | 19 | -13 | 6 | 29* | 12
O=C(Nc1cccc(Cl)c1)c1ccc(F)c(S(=O)(=O)NCc2ccc3c(c2)OCO3)c1 | -4 | -18 | -31 | -21 | -31 | -30
CCN1CCN(C(=O)c2ccc(S(=O)(=O)Nc3ccccc3)cc2)CC1 | . | 1 | 0 | . | 0 | -3
Cc1cc(NS(=O)(=O)c2ccc(Nc3nc(-c4ccc(C)c(C)c4)cs3)cc2)no1 | 3 | 11 | 9 | 2 | 19 | 6
O=c1[nH]c(CSc2ncccn2)nc2c1cnn2-c1ccccc1 | -26* | 3 | 4 | 6 | 3 | 6
CC1=Nc2ccccc2/C1=C/c1sc(=N)n(-c2nccs2)c1O | 5 | 4 | 4 | 13 | 39* | 0
O=C(CNc1ccc(F)cc1)N/N=C/c1c(O)ccc2ccccc12 | -7 | 37 | -9 | 9 | 37* | -2
Cc1[nH]c2ccccc2c1/C=N/NC(=S)NC(C)C | -26* | 14 | 2 | 11 | 9 | 9
O=C(C1=NN(c2ccccc2)C2C(=O)N(c3ccccc3Cl)C(=O)C12)c1ccccc1 (stereo not drawn) | -28* | -13 | -3 | 1 | -2 | 1
CN(C)S(=O)(=O)c1cccc(NC(=O)c2cc([N+](=O)[O-])ccc2N2CCCCC2)c1 | . | 11 | -4 | . | 46* | 0

From PubChem
